Test in all cases: NCI-60 one-dose screen, 48 h (100 = growth as untreated, 0 = no growth, -100 = all killed)
The subject of assay [1] is HCT-15 colon. The settings on record: 10 µM unless noted.
Assay [2] relates to SNB-75 CNS. The settings on record: 10 µM.
Assay [3] concerns SNB-19 CNS. As to conditions: 10 µM unless noted.
Assay [4] has as its system U251 CNS. The settings on record: 10 µM unless noted.
Assay [5] concerns PC-3 prostate. As to conditions: 10 µM unless noted.
Assay [6] deals with SK-MEL-5 melanoma. As to conditions: 10 µM unless noted.
For assay [7], the system named is UACC-62 melanoma. As to conditions: 10 µM unless noted.
Assay [8] has as its system LOX IMVI melanoma. The settings on record: 10 µM unless noted.
The test system of assay [9] is SK-MEL-28 melanoma. As to conditions: 10 µM unless noted.
Assay [10] relates to SK-MEL-2 melanoma. As to conditions: 10 µM unless noted.
For assay [11], the system named is EKVX NSCLC. The settings on record: 10 µM unless noted.
The test system of assay [12] is SN12C renal. As to conditions: 10 µM unless noted.
Assay [13] has as its system UO-31 renal. As to conditions: 10 µM unless noted.
The subject of assay [14] is TK-10 renal. As to conditions: 10 µM unless noted.
The test system of assay [15] is ACHN renal. The settings on record: 10 µM unless noted.
Assay [16] concerns A498 renal. As to conditions: 10 µM unless noted.
For assay [17], the system named is CCRF-CEM leukemia. The settings on record: 10 µM unless noted.
For assay [18], the system named is MOLT-4 leukemia. The settings on record: 10 µM unless noted.
Assay [19] relates to CAKI-1 renal. The settings on record: 10 µM unless noted.

About 83,000 compounds went through this panel and 20% of them were active in at least one assay; those are over-represented in the sample as a whole.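 A percent growth of 40 corresponds to 60% growth inhibition; 0 means no net growth; -100 means all cells died. Active threshold: below 10.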 Unmarked numbers belong to inactive results. Active and inactive are the calls of the source.

Take `NC(N)=Nc1nc2ccccc2o1`: the growth in assay [1] was 105%; in assay [2], 111%; in [3] it was 99.7%; in [4] it was 101%; in [5] it was 57.6%; in assay [6] it was 93.8%. Further, the growth was 104% in assay [7]; 95.5% in assay [8]; 95.5% in assay [9]; 133% in assay [10]; 109% in [11]; 110% in [12]. In addition, the growth is 99.9% in assay [13]; 129% in assay [14]; 96.6% in assay [15]; 89.5% in assay [16]; 80.1% in assay [17]; 95.4% in [18].
Consider `COC(OC)c1ccccc1`, for which the growth was 105% in assay [1]; 91% in assay [2]; 121% in assay [3]; 99.3% in [4]; 93.1% in assay [5]; 107% in [6]. Moreover, the growth in assay [7] is 107%; in [8], 88.2%; in assay [9], 104%; in [11] it was 103%; in [12] it was 102%; in [13], 85.4%. For the same compound, the growth was 117% in [14]; 102% in assay [15]; 95.4% in [19]; 132% in [16]; 108% in assay [18].
`O=C(CCl)N(C1CCCCC1)C1CCCCC1`: the growth in [1] is 98.4%; in [2], 95.7%; in assay [3], 109%; in assay [4] it was 104%; in assay [5] it was 93.7%; in assay [6], 93.3%. In addition, the growth in assay [7] is 102%; in assay [8] it was -3.14% (active); in assay [9] it was 104%; in assay [10], 108%; in assay [11], 104%; in assay [12] it was 107%. Also, the growth in [13] is 98.3%; in assay [14] it was 104%; in assay [15] it was 109%; in [16], 91.7%; in [18] it was 110%.
For `COc1cc2c(c(OC)c1OC)-c1ccc(N)c(=O)cc1[C@@H](NC(C)=O)CC2`, the growth in [1] is 11.8%; in [2], 33.8%; in [3], 34.2%; in [4], 18%; in assay [5], 29.3%; in assay [6], -54.3% (active). Also, the growth in assay [7] is 30.8%; in assay [8], 25%; in [9], 61.8%; in [11], 51.4%; in assay [12], 27.6%; in assay [13], 40%. Besides, the growth in [14] was 33.4%; in assay [15] it was 27.5%; in [19] it was 19.1%; in assay [16], -12.7% (active); in [18], 20.7%.
As to `CCCOC(=O)n1cccc1`, the growth in assay [1] is 107%; in assay [2], 75.4%; in assay [3], 100%; in [4], 107%; in assay [5], 91.6%; in assay [6] it was 109%. Further, the growth in [7] was 91.5%; in assay [8], 89.8%; in assay [9] it was 116%; in [10], 118%; in [11], 99.7%; in [12], 94.2%. The growth in assay [14] is 110%; in [19], 108%; in assay [16], 106%; in assay [17], 99.2%; in [18], 117%.
Take `Nc1ncnc2c1c(-c1ccc(Oc3ccccc3)cc1)nn2C[C@@H]1SSC[C@@H]1O`: the growth in assay [1] is 64.6%; in assay [2], 5.33% (active); in assay [3] it was 60.7%; in [4], 37.5%; in assay [5], 55.4%; in [6], -86.4% (active). The growth in [7] is -81.1% (active); in [8], -20.5% (active); in assay [9] it was 2.67% (active); in [10] it was -57.5% (active); in assay [11], 25.2%; in [12] it was 37.1%. The growth in assay [13] was 13.7%; in assay [15] it was 23.6%; in [16] it was 43.8%; in assay [17] it was -15% (active); in assay [18] it was -38.1% (active).
`COc1cc(C2C3=C(COC3=O)Nc3cc4c(cc32)CCC4)cc2c1OCO2` (stereo not given): the growth was 14.8% in assay [1]; 46.3% in assay [2]; 42.9% in [3]; 27.5% in assay [4]; 20.4% in [5]; -42.4% (active) in assay [6]. The growth in assay [7] is 43.7%; in [8] it was 13.9%; in assay [9], 59.1%; in assay [10], 54.4%; in assay [11], 45.4%; in [12], 30.9%. Besides, the growth in assay [13] is 53.5%; in assay [14], 67.4%; in assay [16], 25.6%; in assay [17] it was 10.3%; in assay [18], 19.6%.
Regarding `COc1ccc(/C=C(\C#N)c2cc(OC)c3c(c2)OCO3)cc1`, the growth in assay [1] was 15.7%; in [2], 39.8%; in assay [3], 37.8%; in assay [4], 20.8%; in assay [5], 23%; in assay [6] it was -58.9% (active). The growth in [7] is 39.3%; in assay [8] it was 19.2%; in assay [10], 43.6%; in assay [11] it was 50.4%; in assay [12], 23.8%; in assay [13], 39.9%. Also, the growth in assay [14] is 49.6%; in assay [19] it was 40.7%; in assay [16], 35.5%; in assay [17] it was 14.7%; in assay [18], 7.91% (active).
Regarding `O=C1C(Cl)=C(Nc2ccccn2)C(=O)c2ccccc21`, the growth in assay [1] is 43.5%; in assay [2], 62.1%; in [3], 93.2%; in assay [4] it was 42.2%; in assay [5], 63.6%; in assay [6], -84.2% (active). Moreover, the growth in assay [7] is 1.2% (active); in [8], 14.5%; in [9] it was 34.8%; in [10] it was 88.2%; in assay [11], 98.1%; in assay [12], 5.54% (active). The growth is 12.6% in assay [13]; 17% in assay [15]; 53.1% in [19]; 100% in assay [16]; 56.4% in assay [17]; 62.8% in assay [18].

Values taken from PubChem BioAssay (NCI).
